Experimental data: PMC4336329 (PLoS ONE, 2015)
The whole screen tested about 310,000 compounds, of which about 14,000 (4.5%) showed an effect of 50% or more. Effects have a minus sign here. The full list was thinned out, with strong results kept by preference.

Target: human ether-à-go-go-related gene (hERG) potassium channel (human, UniProt Q12809)
Test: primary screen, population patch clamp on CHO cells stably expressing hERG; higher = less effect of the substance
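Note: peak tail current of the secondary pulse compared with the same well before compound.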

human ether-à-go-go-related gene (hERG) potassium channel, sequence (Q12809 whole entry, looked up): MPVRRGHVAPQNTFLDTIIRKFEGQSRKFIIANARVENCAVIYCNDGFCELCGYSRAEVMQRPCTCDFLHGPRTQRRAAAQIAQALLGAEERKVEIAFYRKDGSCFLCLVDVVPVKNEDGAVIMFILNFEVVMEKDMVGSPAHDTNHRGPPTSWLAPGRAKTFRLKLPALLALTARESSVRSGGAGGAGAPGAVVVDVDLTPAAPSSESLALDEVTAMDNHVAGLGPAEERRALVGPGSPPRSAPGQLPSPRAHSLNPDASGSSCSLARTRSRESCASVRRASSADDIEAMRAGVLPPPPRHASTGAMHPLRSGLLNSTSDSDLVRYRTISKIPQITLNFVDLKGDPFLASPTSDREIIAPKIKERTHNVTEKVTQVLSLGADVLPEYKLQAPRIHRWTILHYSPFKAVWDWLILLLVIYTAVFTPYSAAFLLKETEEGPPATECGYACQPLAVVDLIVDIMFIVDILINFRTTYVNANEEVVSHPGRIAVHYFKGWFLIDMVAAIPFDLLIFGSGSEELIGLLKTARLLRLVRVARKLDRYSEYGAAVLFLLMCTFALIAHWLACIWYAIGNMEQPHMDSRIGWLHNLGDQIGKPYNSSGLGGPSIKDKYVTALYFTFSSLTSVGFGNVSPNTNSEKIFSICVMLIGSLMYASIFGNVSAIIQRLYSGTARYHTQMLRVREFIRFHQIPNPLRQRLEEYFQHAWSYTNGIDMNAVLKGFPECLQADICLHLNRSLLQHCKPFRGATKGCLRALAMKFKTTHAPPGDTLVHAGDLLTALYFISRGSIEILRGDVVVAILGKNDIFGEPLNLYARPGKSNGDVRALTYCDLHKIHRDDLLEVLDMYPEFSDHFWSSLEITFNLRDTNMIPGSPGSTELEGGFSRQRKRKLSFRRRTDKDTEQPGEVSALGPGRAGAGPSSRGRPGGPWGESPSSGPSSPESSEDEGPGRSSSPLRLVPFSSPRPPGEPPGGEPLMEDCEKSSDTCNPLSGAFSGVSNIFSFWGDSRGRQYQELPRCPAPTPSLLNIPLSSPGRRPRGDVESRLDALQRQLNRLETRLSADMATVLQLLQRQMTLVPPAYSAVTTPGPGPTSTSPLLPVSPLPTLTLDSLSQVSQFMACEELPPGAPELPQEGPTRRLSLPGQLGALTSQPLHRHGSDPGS

Compound	hERG current change (%, negative = inhibition) at 10uM [%]
O=C(Cc1n[nH]c(=O)c2ccccc12)NC(c1ccccc1)c1ccccc1	6.6
Cc1ccccc1NC(=O)COc1coc(CN2CCN(c3ccccc3)CC2)cc1=O	-21.1
COc1cccc(C(O)c2nc3ccccc3n2C)c1 (centres unmarked)	3.27
Cc1ccc(C(=O)N/C(=C\c2ccco2)C(=O)NCc2cccnc2)cc1	-65.2
CCCc1cc(=O)oc2cc(C)cc(OCC(=O)NC3CCN(Cc4ccccc4)CC3)c12	-10.3
C[C@H](NC(=O)c1ccccc1Cl)C(=O)OCc1cn2cc(Cl)ccc2n1	-7.08
COc1cccc(/C=N/NC(=O)C(C)n2nnc3ccccc32)c1 (centres unmarked)	-1.1
CN(CC(=O)Nc1cccc(F)c1)C(=O)c1cn2ccccc2n1	-5
Cl.OC(CN1CCCCCC1)CN(c1ccccc1)c1ccccc1 (centres unmarked)	-71.8
COc1ccc(S(=O)(=O)N(CC(=O)NCc2cccnc2)C2CCCCC2)cc1OC	-12.7
O=C(CCN1C(=O)c2ccccc2C1=O)N1CCN(Cc2ccc(Cl)cc2Cl)CC1	-53.4
O=C(CN1CCOCC1)Nc1cc(Cl)ccc1Cl	-32.5
CN(C)CCNc1oc(-c2ccccc2Cl)nc1S(=O)(=O)c1ccccc1	-35.7
COC(=O)[C@H](CC(C)C)NC(=O)N1CCC(C)CC1	16.7
CCOc1ccc(NC(=O)CN(C)C(=O)c2cc(-c3ccncc3)nc3ccccc23)cc1OCC	-58.6
CCc1c(C)c(C#N)c2nc3ccccc3n2c1Nc1c(C)n(C)n(-c2ccccc2)c1=O	-5.49
O=c1c2[nH]c3ccc(F)cc3c2ncn1CCN1CCN(Cc2ccccc2)CC1	-63.2
COc1ccc(C(CNC(=O)C(C)(C)Oc2ccc(Cl)cc2)N2CCCC2)cc1 (centres unmarked)	-50.1
O=C1COc2ccc3ccccc3c2CN1	6.37
O=C([O-])c1ccccc1-[n+]1c(-c2ccccc2)cc(-c2ccccc2)cc1-c1ccccc1	-3.82
CC1CCN(CCc2nc3cc(NC(=O)COc4ccc([N+](=O)[O-])cc4)ccc3n2C)CC1	-68.4
COc1cccc(CNC(=O)c2ccc(Cl)c(S(=O)(=O)N3CCOCC3)c2)c1	-19.5
COc1ccc(-c2cc(-c3ccc(OC)cc3)c(C#N)c(SC)n2)cc1	5.38

Compound	hERG current change (%, negative = inhibition) at 10uM [%]
COc1ccc(S(=O)(=O)Nc2cccc(F)c2C)cc1C(=O)N1CCOCC1	6.33
O=C(c1ccc(COc2ccc3c(c2)CCC3)o1)N1CCN(c2ccccc2)CC1	15.5
CCOC(=O)C(C)Sc1nnc(CSc2nc3nc(C)cc(C)n3n2)o1 (centres unmarked)	9.3
Cc1ccc(Cl)cc1NC(=O)CCC(=O)NCc1ccco1	7.15
CCOC(=O)C1(CCOC)CCN(Cc2ccc(COC)o2)CC1	32.9
COc1ccc2ccc(OCC(=O)N3c4ccccc4NC(=O)CC3C)cc2c1 (centres unmarked)	-21.2
Cc1cccc(NC(=O)c2c(C)nc3ccccn23)c1	-0.935
CC(C(=O)O)n1nc2ccccc2n1 (centres unmarked)	21.4
Cc1ccc2nc(N3CCN(C)CC3)c(C#N)cc2c1	-42.3
COc1cc(Cl)c(C)cc1NC(=O)CSc1nnc(-c2ccco2)n1CC(C)C	-62.1
CCCCCOc1ccc2oc(=O)c3c(c2c1)CCCN3C(=O)CN1CCCC(C(=O)OCC)C1 (centres unmarked)	-0.3
Cc1ccc(N2CC(C(=O)OCC(=O)C(C)(C)C)CC2=O)cc1 (centres unmarked)	-4.69
O=C(NCc1ccc2c(c1)OCO2)C1CCN(S(=O)(=O)c2ccc(Br)s2)CC1	-24
CCOC(=O)CNc1c(-c2ccc(OC)cc2)nc2ccc(Cl)cn12	-73.5
O=S(=O)(Nc1ccc2c(c1)OCCO2)c1cnc[nH]1	7.8
O=C(NCC1CCCO1)c1ccc(Cl)c(S(=O)(=O)N2CCOCC2)c1 (centres unmarked)	12.7
COc1ccc(CNC(=O)C2CCN(c3nccs3)CC2)cc1	-31.8
Cc1ccc(-c2nn3c(C)nnc3s2)cc1NC(=O)COc1ccc(Cl)cc1	-70.6
COc1ccc(OC)c(NC(=O)[C@@H]2CCCN2C(=O)c2cccs2)c1	-2.19
CC1(NC(=S)Nc2ccccc2)CCS(=O)(=O)C1 (centres unmarked)	13.8
Cl.OC(COCCOc1ccc(Br)cc1)CN1CCCCC1 (centres unmarked)	-37.1
NC(=O)c1sc2cc(C(F)(F)F)cnc2c1-c1ccccc1	15.5
Cc1ccc(S(=O)(=O)Nc2cc(C(=O)NCCN(C)C)ccc2N2CCCC2)cc1	-6.83

Compound	hERG current change (%, negative = inhibition) at 10uM [%]
O=C(CSc1n[nH]c(=O)n1C1CC1)c1c[nH]c2ccccc12	9.29
Nc1nc(SCc2ccc(Cl)cc2)ns1	-7
COc1ccc(CCNC(=O)c2cccs2)cc1	10.9
CCN(CC(=O)NCc1ccc(F)cc1)Cc1nc2ccccc2c(=O)[nH]1	-56.5
Cn1c(=O)c2cn(-c3ccc4c(c3)OCCO4)cc2n(C)c1=O	11.3
Cn1c(SCC(=O)NC2CC2)nnc1C(F)(F)F	-1.32
O=C(CSc1ccc2nnc(-c3ccccn3)n2n1)NCc1ccc2c(c1)OCO2	-74.4
CSc1ncc(C(=O)Nc2ccccc2C)c(C)n1	12.5
O=C(NCCOc1ccc(Cl)cc1)C1CC(=O)N(c2ccc3c(c2)OCCO3)C1 (centres unmarked)	-27.9
COc1ccc(NC(=O)C2CC(=O)N(Cc3ccco3)C2)cc1Cl (centres unmarked)	-4.14
CC1(C)CC(OC(=O)c2ccccc2)CC(C)(C)N1	9.14
Cl.N[C@@H](Cc1c[nH]c2ccccc12)c1nnc(SCc2c(F)cccc2Cl)o1	1.99
CC(Cc1ccccc1)NC(=O)/C=C/c1ccc(Cl)cc1 (centres unmarked)	-11.7
O=C(Cc1ccccc1F)NC1CCCN(Cc2ccc(Cl)cc2)C1 (centres unmarked)	-33.7
Cc1ccc(-n2nc3c(N4CCC(C(=O)N5CCC(C(N)=O)CC5)CC4)nnc(C)c3c2C)cc1	12
Cc1ccc(CN2CCCCC2C(=O)Nc2ccc(Oc3cccnc3)cc2)o1 (centres unmarked)	-19.4
CC1CCN(S(=O)(=O)c2ccc(C(=O)NC3CCS(=O)(=O)C3)cc2)CC1 (centres unmarked)	-5.94
O=C(CSc1nc2cc(Cl)ccc2s1)Nc1cccc(S(=O)(=O)N2CCOCC2)c1	-10.7
Cc1c(Cl)cccc1NC(=O)CNC(=O)c1ccc(F)cc1	27.4
CCOc1cc(/C=N\NC(=O)CC(=O)NCCc2ccccc2)ccc1O	1.94
CN1C(C(=O)NCc2cccc(Br)c2)CC2Cn3c(nc4cc5ccccc5cc43)C21 (centres unmarked)	-62
COc1ccc(Cl)cc1NC(=O)CN1CCN(S(=O)(=O)N2CCC(C)CC2)CC1	-32.1
CC(C)(C)NC(=O)C(Cc1ccccc1)N1C(=O)c2ccccc2C1=O (centres unmarked)	6.68

Compound	hERG current change (%, negative = inhibition) at 10uM [%]
Cc1sc2ncnc(N3CCC(C(=O)N(C)CC(=O)Nc4ccccc4Cl)CC3)c2c1C	-67.7
CCOC(=O)N1CCC(N2CCCC(C(=O)c3cc(F)ccc3OC)C2)CC1 (centres unmarked)	-86.7
O=C(CN1C(=O)c2cccc3cccc1c23)NCc1cccnc1	2.05
CCN(CC)CCN(Cc1cc2cc3c(cc2[nH]c1=O)OCCO3)C(=S)NCC(C)C	-4.96
CN(C[C@H](Cc1ccccc1)N(C[C@H](Cc1ccccc1)N(CC1(c2ccccc2)CC1)N=O)N=O)N=O.[Na+]	12.8
O=C(c1ccc(CN2CCOCC2)cc1)N1CCC(Cc2ccccc2)CC1	-3.35
COc1ccc(S(=O)(=O)N2CCN(CCC(=O)Nc3ccccc3F)CC2)cc1	-0.0172
CCOc1ccc(N2CC(C(=O)N3CCc4ccccc43)CC2=O)cc1 (centres unmarked)	-47.6
CC(C)c1nc(N2CCOCC2)c(C#N)c2c1COC(C)(C)C2	9.56
Cc1ccc(C(=O)Nc2ccc(SC(F)F)cc2)s1	24.4
CCSc1nnc(CNC(=O)C23CC4CC(CC(C4)C2)C3)n1Cc1ccccc1	-5.81
CC(C)OCCCn1c(=O)c2ccccc2n2c(CCC(=O)NC3CCN(Cc4ccccc4)CC3)nnc12	-51.4
Cc1ccc(-c2noc(C3CCCN(C(=O)c4cccc([N+](=O)[O-])c4)C3)n2)o1 (centres unmarked)	-65
COc1ccccc1C1(CCNS(=O)(=O)c2ccc(C)cc2)CCOC(C(C)C)C1 (centres unmarked)	4.49
O=S(=O)(c1cccc(-c2nc3ccccc3s2)c1)N1CCOCC1	-7.39
CCOc1ccc(N(CC(=O)Nc2ccc(OC)cc2)S(C)(=O)=O)cc1	3.39
CCn1c2ccccc2c2cc(CNCc3ccc(OC)cc3OC)ccc21.O=C(O)C(=O)O	-76.2
CCC(=O)Oc1ccc(C/C(=N\O)c2ccc(O)cc2O)o1	-8.07
O=C(O)c1cnn(-c2ccccc2)c1-n1cccc1	9
CCOc1ccc(NS(=O)(=O)c2ccc(C(=O)N3CCC3)cc2)cc1	-4.09
